Assay outcomes from PubChem BioAssay.
BAZ2B block – blocks human BAZ2B; AlphaScreen BAZ2B-H3K14Ac peptide displacement; Potency, µM (top dose mostly 114 µM), usual class: inhibitors; hit rate 4.4% among 360,000; also: nearly all actives have a fitted effect of over 60% in size
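Protein-peptide AlphaScreen: BAZ2B 50 nM, b-H3K14Ac 50 nM, 1x PBS pH 7.4 + 0.01% Tween-20. Preincubation 30 min RT; cpd 30 min RT (top 110 uM); beads 20 min RT, light-protected.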
PLK1 PBD block – inhibitors of human PLK1 polo-box domain binding. Plk1 PBD binding of FITC phosphopeptide, fluorescence polarization. Potency, µM, usual class: inhibitors. hit rate 2.8% among 360,000. AID 720504; also: series mostly up to about 57 µM; nearly all actives have a fitted effect of over 65% in size
HP1b binding inh – blocks HP1-beta chromodomain binding to methylated histone tails. P83916. hit rate 0.56% among 390,000. Potency, µM (top dose mostly 114 µM), actives largely listed as inhibitors. AlphaScreen HP1-beta / biotin-H3K9me3 peptide binding; also: nearly all actives have a fitted effect of over 70% in size
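Compound inhibition of the preformed complex between 50 nM HP1-beta and 50 nM biotinylated H3K9me3 peptide was read by AlphaScreen. Buffer was PBS pH 7.4 with 0.01% Tween-20. Incubations ran 30 min at room temperature, with 10 ug/mL donor/acceptor beads.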
KAT2A inh – inhibitors of human GCN5L2 histone acetyltransferase | Q92830 | GCN5L2 HAT assay, ThioGlo1 CoA-SH fluorescence | Potency, µM (doses to about 58.9 µM), most hits filed as inhibitors | hit rate 0.21% among 390,000
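Titration-based screen in which CoA formation is detected via maleimide probe ThioGlo1 (50uM) turning fluorescent on thiol reaction; substrates H3(1-25) 75uM and acetyl-CoA 70uM, GCN5L2 20nM, 20 min incubation at room temperature.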
JMJD2A Tudor – blocks the human JMJD2A Tudor domain; O75164; AlphaScreen JMJD2A-Tudor / H3K4me3 peptide binding; Potency, µM (titrated, usually from 114 µM), actives largely listed as inhibitors; hit rate 4.4% among 390,000; also: nearly all actives have a fitted effect of over 50% in size
PI5P4K alpha inh – blocks human PI5P4K alpha kinase activity. P48426. PI5P4Kalpha enzyme, ADP-Glo luminescence, 60 min; hits give low values. max response, %. hit rate 1.2% among 330,000; active = max response of -50% or lower; inconclusive = between -30% and -50%; inactive = -30% or higher; also: value at the top dose of about 77 µM
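ADP-Glo luminescence end-point after a 60 min room-temperature kinase reaction. PI5P4Kalpha and substrate in HEPES pH 7.4 buffer with EGTA, 0.1% CHAPS and 5% DMSO; ATP at 5 microM final.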
A number is an active result; - = inactive; ? = inconclusive; . = no result shown; [ ] = dose if it differs, or a comment. Shown are actives, neighbours in structure and some others; about 7% of the full set was active somewhere. Unless noted, calls follow the shape of the dose curve; as a rule, active = well fitted curve in the direction sought with a large enough effect; inconclusive = small, poorly fitted or top-dose-only effect, or another doubt; inactive = no such curve, though single readings can be large; an effect the other way counts as inactive or inconclusive.

SMILES | BAZ2B block | PLK1 PBD block | HP1b binding inh | KAT2A inh | JMJD2A Tudor | PI5P4K alpha inh
COc1ccc(-c2nc(CSCC(=O)NCc3ccccc3Cl)c(C)o2)cc1OC | - | . | - | - | ? | .
COCCCNCCOc1cc(C(C)C)ccc1C | 79µM | - | ? | - | 3.2µM | -
CCN1C(=C2C(=O)c3ccccc3C2=O)C=Cc2ccccc21 | - | - | - | - | - | .
COc1ccc(C(C[N+](=O)[O-])c2c(-c3ccccc3)cc3ccccn23)cc1OC (stereo unspecified) | ? | - | - | . | - | -
CC(C)CN(C(=O)COC(=O)c1cnccn1)c1c(N)n(Cc2ccccc2)c(=O)[nH]c1=O | - | - | - | - | - | -
Cc1c(NC(=O)C2CC=CCC2C(=O)O)c(=O)n(-c2ccccc2)n1C (stereo unspecified) | 79µM | - | - | - | - | -
CSc1ccccc1-c1ccc2nccn2c1 | . | - | . | . | . | -
Cc1ccccc1COc1ccc(/C=C(\C#N)C(N)=O)cc1 | - | - | - | - | - | -
COc1ccc(NC(=O)Cn2c(=O)n(Cc3ccco3)c(=O)c3sc4ccccc4c32)cc1Cl | - | . | - | - | - | .
CC(=O)C[C@H](O)CC(=O)[C@@H]1OC(=O)[C@H](C)C/C=C\Cc2ccccc21 | . | - | - | - | - | -
CN=c1scc(C)n1/N=C/c1cc(Br)c(O)c(OC)c1 | 40µM | - | - | - | ? | -
O=C(/C=C/c1ccccc1Cl)N1CCC(c2nc3ccccc3o2)CC1 | - | . | - | - | - | .
CCn1c(=O)c2sccc2n2c(CCCC(=O)N3CCN(c4cccc(Cl)c4)CC3)nnc12 | - | . | - | - | - | .
O=C(Nc1ccc(F)cc1F)c1noc2c1CCC2 | 56.2µM | ? | ? | - | 79.4µM | .
COc1ccccc1C(=O)Oc1ccc2c(c1)O/C(=C\c1ccncc1)C2=O | ? | - | - | - | ? | -57
COc1ccc(NCc2ccc([N+](=O)[O-])s2)cc1 | 50µM | - | ? | - | 56µM | -
O=S(=O)(c1ccc(F)cc1)N1CCN(c2nc(-c3ccccc3)nc3ccccc23)CC1 | . | . | - | . | - | .
Oc1ccc(N=Cc2ccc(O)c(O)c2)cc1 | 45µM | 21µM | ? | - | 56µM | -79
CCc1ccc(NCc2cc3cc4c(cc3n(CC(=O)Nc3ccc(Cl)cc3)c2=O)OCO4)cc1 | - | . | - | - | - | .
O=Cc1cn(CC(=O)N2CCCc3ccccc32)c2ccccc12 | - | 2.67µM | ? | - | ? | -69.3
CCOc1cc2c3c(c1)C1(OCCO1)C(=O)N3C(C)(C)CC2C (stereo unspecified) | - | - | - | - | - | -
CCN1CCN(C(c2cccc(OC)c2OC)c2nnnn2Cc2ccco2)CC1 (stereo unspecified) | - | 26.7µM | - | - | ? | -
O=C(Nc1nc(-c2ccccn2)cs1)C1COc2ccccc2O1 (stereo unspecified) | 20µM | - | - | - | 56µM | -
CNC(=O)/C(C#N)=C\c1ccc(CNS(=O)(=O)c2ccc(Cl)cc2)o1 | ? | 16.8µM | - | - | -[11.4 µM] | -
CCN(CC)c1ccc(N=Cc2ccccc2[N+](=O)[O-])cc1 | 3.2µM | - | 8.9µM | - | 8.9µM | -
SMILES | BAZ2B block | PLK1 PBD block | HP1b binding inh | KAT2A inh | JMJD2A Tudor | PI5P4K alpha inh
COc1ccc(-c2[nH]ncc2C(=O)NCc2ccccc2C)cc1 | - | . | - | - | - | .
CCN(CC)C(=O)[C@H]1CC(CC(=O)NC/C=C(\C)CCC=C(C)C)C(=O)N2CCc3c([nH]c4ccc(OC)cc34)[C@]12C (stereo partly specified) | . | - | ? | - | 50µM | -
CC1CN(S(=O)(=O)c2cccc(C(=O)N(C)C3CCCCC3)c2)CC(C)O1 (stereo unspecified) | . | - | . | . | . | -
CCN(CC)c1ccc(/C=N/n2c(-c3ccccc3Br)n[nH]c2=S)cc1 | ? | - | ? | - | ? | -
Cc1cccc(-c2nc(SCC(=O)NCC3CCCO3)c3c(=O)n(C)c(=O)n(C)c3n2)c1 (stereo unspecified) | - | . | - | - | - | .
CC(=O)Nc1cccc(-c2ccnc3c2CC(C)(C(=O)Nc2ccc4c(c2)OCO4)O3)c1 (stereo unspecified) | . | - | . | . | . | -
c1ccc2nc3c(cc2c1)CCCCC3 | - | 3.4µM | - | - | -[11.4 µM] | ?
CC(C)(C)N1C(=O)c2ccccc2NC(=O)C1C(=O)Nc1ccc(N2CCOCC2)cc1 (stereo unspecified) | . | - | . | . | . | -
CC1=C([N+](=O)[O-])C(c2ccc(Cl)cc2)NC(=O)N1C (stereo unspecified) | - | 3µM | - | - | 20µM | ?
O=C(N/N=C/c1cc([N+](=O)[O-])ccc1O)c1cccc(N2CCCC2=O)c1 | 20µM | - | - | - | 32µM | -
COc1ccc(C)c(-n2c(N)cc(=O)n(Cc3ccccc3)c2=O)c1 | - | - | - | - | - | -
COc1cccc(CNc2ccc3[nH]c(=O)[nH]c3c2)c1OCc1ccccc1 | 44.7µM | - | ? | - | 39.8µM | -
Cc1cc(C)cc(NC2=CC(c3cccc(F)c3)N(c3cc(C)cc(C)c3)C2=O)c1 (stereo unspecified) | - | . | - | - | - | .
CCc1ccc2oc(C(=O)NCc3ccccc3)cc(=O)c2c1 | - | . | - | - | - | .
COc1ccc(CN2CCC(Cc3ccccc3)CC2)c(C)c1C | ? | - | - | - | 28µM | -
O=C(CCC1N=C2c3ccccc3N=C(SCc3cccc(F)c3)N2C1=O)NCc1cccs1 (stereo unspecified) | - | . | - | - | 79µM | .
CCOC(=O)c1c(C)[nH]c(C2=NNC(=Nc3ccccc3OC)SC2)c1C | ? | - | ? | - | 50µM | -
CCOc1ccc(S(=O)(=O)NCC(c2ccc(N(C)C)cc2)N2CCCC2)cc1 (stereo unspecified) | 35µM | . | - | - | ? | .
COc1ccc(Cl)cc1NC(=O)c1c(NCc2sccc2C)sc2c1CCCC2 | 44.7µM | . | ? | ? | 50.1µM | .
CO[C@H]1C=CO[C@@]2(C)Oc3c(C)c(O)c4c(O)c(c5c(c4c3C2=O)NC2(CCN(CC(C)C)CC2)N=5)=NC(=O)C(C)=CC=C[C@H](C)[C@H](O)[C@@H](C)[C@@H](O)[C@@H](C)[C@H](OC(C)=O)[C@@H]1C | 40µM | . | . | - | . | .
CC(=O)N1CCc2c(sc(NC(=O)CN3C(=O)CCC3=O)c2C(N)=O)C1 | - | ? | - | - | - | -76.3
CC1(c2ccc(OC(F)F)cc2)NC(=O)N(CC(=O)Nc2ccc(Cl)cc2F)C1=O (stereo unspecified) | - | - | - | - | - | -
CCC12CN3CC(C)(CN(C1)C3c1c(C)n(C)c3ccccc13)C2=O (stereo unspecified) | - | . | - | - | - | .
COc1ccc(S(=O)(=O)N2CCC(C(=O)N[C@@H](C)C(=O)NC3CCCC3)CC2)cc1 | - | 19µM | - | - | 22µM | -
O=C(O)c1ccccc1/C=N/n1c(C2CCCCC2)n[nH]c1=S | - | - | - | - | 7.9µM | -
CC(C)(C)c1cc(CCC(=O)NCCc2ccccn2)cc(C(C)(C)C)c1O | - | - | - | - | - | -
